Results published in PubChem BioAssay (Tox21).
Inconclusive results are not listed. Calls of active or inactive are those of the source. Unless noted, calls come from the whole dose curve.

How the values were obtained:
[1] = Nuclear factor erythroid 2-related factor 2/antioxidant responsive element (Nrf2/ARE) small molecule agonists: qHTS cell viability counter screen in human keratinocytes (AID 1919968; active = well fitted curve in the direction sought with a large enough effect in the repeat runs; an effect the other way counts as inactive or inconclusive; note: nearly all actives have a fitted effect of over 55% in size; note: potency is the fitted concentration of half-maximal effect)
Outline: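 Stably transfected HaCaT (KeratinoSens), 1,500/well. Test agents in DMSO were applied for 23 h, 37 C/5% CO2. CellTiter-Fluor was incubated 1 h before the fluorescence read.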

[2] = target: Gonadotropin-releasing hormone receptor (Homo sapiens) (UniProt P30968); test: Human gonadotropin-releasing hormone receptor (GnRHR) small molecule agonists, calcium flux assay in GnRHR-HEK293 cells (AID 1920063); note: nearly all actives have a fitted effect of over 35% in size; note: potency is the fitted concentration of half-maximal effect
Sequence of Gonadotropin-releasing hormone receptor (Homo sapiens) (P30968 whole entry, looked up): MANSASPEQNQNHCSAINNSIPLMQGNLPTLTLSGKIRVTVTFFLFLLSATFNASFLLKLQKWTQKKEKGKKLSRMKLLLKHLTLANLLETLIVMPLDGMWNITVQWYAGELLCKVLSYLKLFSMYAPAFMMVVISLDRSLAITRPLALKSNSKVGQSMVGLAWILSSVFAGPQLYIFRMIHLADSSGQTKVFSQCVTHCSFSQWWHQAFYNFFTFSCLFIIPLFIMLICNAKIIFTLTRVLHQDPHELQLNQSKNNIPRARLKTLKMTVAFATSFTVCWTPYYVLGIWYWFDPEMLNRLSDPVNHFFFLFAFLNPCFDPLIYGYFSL
Outline: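 Stable human GnRHR HEK293 line. 18 h plating, then calcium dye for 1 h at 37 C. Agonist-mode compound addition from DMSO stocks; fluorescence monitored 3 min.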

[3] = target: KiSS-1 receptor (Homo sapiens) (UniProt Q969F8); test: Human kisspeptin (KISS1R) small molecule agonists, calcium flux assay in KISS1R-HEK293 cells (AID 1920064; active = well fitted curve in the direction sought with a large enough effect in the repeat runs; an effect the other way counts as inactive or inconclusive)
Sequence of KiSS-1 receptor (Homo sapiens) (Q969F8 whole entry, looked up): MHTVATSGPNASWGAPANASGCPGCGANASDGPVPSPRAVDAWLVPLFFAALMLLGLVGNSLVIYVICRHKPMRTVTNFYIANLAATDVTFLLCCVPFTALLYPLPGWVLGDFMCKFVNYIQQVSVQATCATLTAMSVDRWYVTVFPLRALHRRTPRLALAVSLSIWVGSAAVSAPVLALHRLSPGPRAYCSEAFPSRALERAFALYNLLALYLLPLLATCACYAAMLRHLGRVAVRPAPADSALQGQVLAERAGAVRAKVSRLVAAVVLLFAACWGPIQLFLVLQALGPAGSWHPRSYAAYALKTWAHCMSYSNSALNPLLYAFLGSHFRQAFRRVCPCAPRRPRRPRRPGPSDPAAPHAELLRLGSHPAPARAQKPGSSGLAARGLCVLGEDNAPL
Outline: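 After overnight (18 h) culture at 37 C/5% CO2, human KISS1R-HEK293 cells received calcium dye for 1 h, then test compound; emission at 540 nm (excitation 480 nm) was tracked for 3 min.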

[4] = G protein-coupled receptor (GPCR) small molecule agonists, calcium flux assay: HEK293 wild type cell line counter screen (AID 1920065)
Outline: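 Following 18 h incubation at 37 C/5% CO2, plates got calcium dye for 1 h; compounds, ATP or DMSO were then pinned in and fluorescence followed kinetically (480/540 nm).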

[5] = p53 small molecule agonists, cell-based qHTS assay with human liver microsomes (AID 1963577)
Outline: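 Fluorescence of the beta-lactamase reporter in p53RE-bla cells, detected with LiveBLAzer substrate (2 h, room temperature, dark), served as the read-out after 16 h compound exposure at 37 C with human liver microsomes and NADPH, each 0.5 mg/mL final.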

[6] = p53 small molecule agonists, cell-based qHTS assay with rat liver microsomes (AID 1963578)
Outline: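 Cells carrying a p53 response element–beta-lactamase reporter were plated and rested 5 h, then dosed with compound in DMSO plus rat liver microsomes and NADPH, each at 0.5 mg/mL final. After 16 h at 37 C, LiveBLAzer substrate was added for 2 h.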

[7] = p53 small molecule agonists, cell-based qHTS assay with human liver microsomes: qHTS cell viability counter screen (AID 1963579); note: nearly all actives have a fitted effect of over 45% in size
Outline: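 Cytotoxicity counter screen: p53RE-bla, 4,000 cells/well; 5 h settle, 37 C/5% CO2; cpd + HLM 0.5 mg/mL + NADPH 0.5 mg/mL (final); 16 h, 37 C; CellTiter-Glo, 30 min RT, luminescence.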

[8] = p53 small molecule agonists, cell-based qHTS assay with rat liver microsomes: qHTS cell viability counter screen (AID 1963580); note: nearly all actives have a fitted effect of over 45% in size
Outline: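 Cytotoxicity counter screen: intracellular ATP read by CellTiter-Glo luminescence in the p53 reporter wells. HCT-116 p53RE-bla cells were treated for 16 h at 37 C alongside rat liver microsomes and NADPH, each 0.5 mg/mL final.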

[9] = p53 small molecule agonists, cell-based qHTS assay: qHTS cell viability counter screen (AID 1963581); note: nearly all actives have a fitted effect of over 45% in size
Outline: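 qHTS counter screen: 16 h compound exposure at 37 C of p53RE-bla HCT-116 cells (4,000 per well, seeded 5 h prior), cell viability by ATP luminescence.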

[10] = p53 small molecule agonists, cell-based qHTS assay (AID 1963582; active = well fitted activation curve with a large enough effect in the signal ratio in the repeat runs, not every such curve was filed as active; the % refers to the signal ratio)
Outline: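 Measured: fluorescence from cleaved LiveBLAzer substrate. System: p53RE-bla cells, 16 h compound treatment at 37 C, 2 h substrate step at room temperature.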

[11] = target: 5-hydroxytryptamine receptor 2A (Homo sapiens) (UniProt P28223); test: 5-hydroxytryptamine receptor 2A (HTR2A) small molecule antagonists, cell-based qHTS assay (AID 1963586); note: nearly all actives have a fitted effect of over 45% in size
Sequence of 5-hydroxytryptamine receptor 2A (Homo sapiens) (P28223 whole entry, looked up): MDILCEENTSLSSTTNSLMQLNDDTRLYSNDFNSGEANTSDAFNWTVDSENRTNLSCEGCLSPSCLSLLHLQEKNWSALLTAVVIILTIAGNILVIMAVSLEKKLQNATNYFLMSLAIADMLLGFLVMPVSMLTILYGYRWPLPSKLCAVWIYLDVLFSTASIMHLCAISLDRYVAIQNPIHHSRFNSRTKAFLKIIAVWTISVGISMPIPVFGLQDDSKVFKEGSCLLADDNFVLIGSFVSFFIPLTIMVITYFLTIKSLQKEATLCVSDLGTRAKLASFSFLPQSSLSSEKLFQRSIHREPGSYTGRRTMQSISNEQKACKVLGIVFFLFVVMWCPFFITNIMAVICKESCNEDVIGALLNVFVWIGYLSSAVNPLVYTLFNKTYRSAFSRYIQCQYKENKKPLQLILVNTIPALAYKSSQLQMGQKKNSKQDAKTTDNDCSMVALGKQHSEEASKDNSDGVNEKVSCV
Outline: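 CHO cells stably expressing human HTR2A were plated for 18 h at 37 C, then loaded with calcium dye for 1 h. Compounds were preincubated 5 min at room temperature before DOI (4 nM solution) was added. Kinetic fluorescence was read for 3 min.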

[12] = target: 5-hydroxytryptamine receptor 2A (Homo sapiens) (UniProt P28223); test: 5-hydroxytryptamine receptor 2A (HTR2A) small molecule agonists, cell-based qHTS assay (AID 1963587); note: nearly all actives have a fitted effect of over 30% in size
Outline: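 Kinetic calcium-flux fluorescence (2 min, 1 sec intervals) after compound addition in agonist mode. HTR2A-CHO cells were cultured 18 h, then dye-loaded 1 h at 37 C.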

[13] = target: Muscarinic acetylcholine receptor M1 (Homo sapiens) (UniProt P11229); test: Cholinergic receptor muscarinic 1 (CHRM1) small molecule agonists, cell-based qHTS assay (AID 1963589); note: nearly all actives have a fitted effect of over 35% in size
Sequence of Muscarinic acetylcholine receptor M1 (Homo sapiens) (P11229 whole entry, looked up): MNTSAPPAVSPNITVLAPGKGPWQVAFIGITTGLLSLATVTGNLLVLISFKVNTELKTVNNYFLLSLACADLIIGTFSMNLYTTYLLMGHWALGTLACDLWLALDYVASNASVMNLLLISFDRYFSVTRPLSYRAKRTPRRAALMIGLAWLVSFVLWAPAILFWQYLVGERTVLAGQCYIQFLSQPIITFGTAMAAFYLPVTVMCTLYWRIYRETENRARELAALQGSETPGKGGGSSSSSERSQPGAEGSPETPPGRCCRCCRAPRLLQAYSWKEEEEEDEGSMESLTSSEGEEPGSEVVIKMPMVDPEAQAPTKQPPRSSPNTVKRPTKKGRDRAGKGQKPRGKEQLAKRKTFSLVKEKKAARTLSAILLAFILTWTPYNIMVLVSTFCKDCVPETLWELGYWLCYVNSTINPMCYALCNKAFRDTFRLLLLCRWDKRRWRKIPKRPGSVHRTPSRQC
Outline: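 Kinetic fluorescence (1 s intervals) of calcium-sensitive dye in human M1 CHO cells after compound addition; cells pre-incubated 18 h at 37 C/5% CO2 and dye-loaded 1 h.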

[14] = cAMP Responsive Elements (CRE) small molecule agonists, cell-based qHTS assay (AID 1963590)
Outline: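 Test agents in DMSO were incubated 3 h at 37 C/5% CO2 with CRE-bla HEK 293T cells seeded 18 h earlier; LiveBLAzer B/G FRET substrate was added and read after 2 h at room temperature.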

[15] = cAMP Responsive Elements (CRE) small molecule antagonists, cell-based qHTS assay (AID 1963591; active = well fitted inhibition curve with a large enough effect in the signal ratio in the repeat runs, not every such curve was filed as active; the % refers to the signal ratio)
Outline: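 Reporter line CRE-bla HEK 293T in dialyzed-FBS DMEM; cells preincubated 18 h, treated 3 h with compound plus NKH477 (0.25 uM final); LiveBLAzer FRET, 2 h RT.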

[16] = target: Beta-2 adrenergic receptor (Homo sapiens) (UniProt P07550); test: Adrenergic beta2 receptor (ADRB2) small molecule antagonists, cell-based qHTS assay (AID 1963592); note: series mostly up to about 92 µM; nearly all actives have a fitted effect of over 50% in size
Sequence of Beta-2 adrenergic receptor (Homo sapiens) (P07550 whole entry, looked up): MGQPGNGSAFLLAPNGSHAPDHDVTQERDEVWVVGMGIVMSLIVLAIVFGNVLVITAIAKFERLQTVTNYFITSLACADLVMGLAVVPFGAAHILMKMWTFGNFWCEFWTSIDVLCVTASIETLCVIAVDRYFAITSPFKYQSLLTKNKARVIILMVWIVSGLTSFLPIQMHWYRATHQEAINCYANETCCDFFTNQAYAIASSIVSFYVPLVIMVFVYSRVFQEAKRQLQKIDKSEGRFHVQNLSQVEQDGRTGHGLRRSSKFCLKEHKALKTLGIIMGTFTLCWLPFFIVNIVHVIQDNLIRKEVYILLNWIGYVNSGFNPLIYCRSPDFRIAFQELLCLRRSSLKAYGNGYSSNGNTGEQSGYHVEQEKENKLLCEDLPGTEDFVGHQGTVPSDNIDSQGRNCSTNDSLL
Outline: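 Assay format: CHO-ADRB2 cells, 18-20hr seeding at 37C/5% CO2, then compound plus 1nM isoproterenol agonist mix for 0.5hr RT. Homogeneous time-resolved fluorescence cAMP detection after 1hr, expressed as 665/615 nm ratio.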

[17] = target: D(2) dopamine receptor (Homo sapiens) (UniProt P14416); test: Dopamine D2 receptor (DRD2) small molecule agonists, cell-based qHTS assay (AID 1963594); note: nearly all actives have a fitted effect of over 35% in size
Sequence of D(2) dopamine receptor (Homo sapiens) (P14416 whole entry, looked up): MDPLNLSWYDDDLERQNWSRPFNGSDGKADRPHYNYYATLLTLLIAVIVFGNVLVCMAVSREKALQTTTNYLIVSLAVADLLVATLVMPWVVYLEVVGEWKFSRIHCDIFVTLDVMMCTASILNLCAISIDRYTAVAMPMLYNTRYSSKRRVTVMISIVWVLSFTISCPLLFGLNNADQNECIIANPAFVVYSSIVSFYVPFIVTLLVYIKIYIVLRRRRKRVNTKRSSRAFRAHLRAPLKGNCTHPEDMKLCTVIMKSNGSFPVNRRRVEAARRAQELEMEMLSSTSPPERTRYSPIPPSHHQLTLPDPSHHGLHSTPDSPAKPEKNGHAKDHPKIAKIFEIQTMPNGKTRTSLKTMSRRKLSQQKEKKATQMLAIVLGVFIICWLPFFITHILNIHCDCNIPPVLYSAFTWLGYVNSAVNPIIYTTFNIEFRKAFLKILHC
Outline: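 cAMP accumulation in DRD2-HEK293 cells measured by HTRF after 1 h detection; compounds added 10 min before NKH477 (200nM […]) forskolin-analogue stimulation, 30 min at room temperature, with Ro20-1724 present at 0.1 mM final.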

[18] = target: D(2) dopamine receptor (Homo sapiens) (UniProt P14416); test: Dopamine D2 receptor (DRD2) small molecule antagonists, cell-based qHTS assay (AID 1963595; active = well fitted inhibition curve with a large enough effect in the signal ratio in the repeat runs, with a control signal flat; the % refers to the signal ratio)
Outline: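 HTRF cAMP read-out at 665 and 620 nm emission (340 nm excitation). Antagonist mode: compounds were tested against 12 nM quinpirole in DRD2-HEK293 cells, with 200 nM NKH477 raising cAMP and 0.1 mM Ro20-1724 blocking its breakdown.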

[19] = target: Muscarinic acetylcholine receptor M1 (Homo sapiens) (UniProt P11229); test: Cholinergic receptor muscarinic 1 (CHRM1) small molecule antagonists, cell-based qHTS assay (AID 1963588); note: nearly all actives have a fitted effect of over 40% in size
Outline: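 Compounds were tested at 15 concentrations in three independent runs. Dye-loaded CHRM1-CHO cells were exposed 5 min at room temperature before stimulation by acetylcholine added at 50nM. Intracellular calcium was read kinetically on FDSS for 3 min.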

Measured: Potency

C/C(CC(C)C)=N\O
inactive: [1] | [2] | [3] | [4] | [5] | [6] | [7] | [8] | [9] | [10] | [11] | [12] | [13] | [14] | [15] | [16] | [17] | [18]

CCOC(=O)/C=C/c1ccccc1
inactive: [1] | [2] | [3] | [4] | [5] | [6] | [7] | [8] | [9] | [10] | [11] | [19] | [13] | [14] | [15] | [16] | [17] | [18]

CNCCC(Oc1ccc(C(F)(F)F)cc1)c1ccccc1 (stereo not given)
inactive: [3] | [4] | [5] | [6] | [7] | [8] | [9] | [10] | [14] | [15] | [16] | [17] | [18]
active: [1] 26.9 µM | [2] 38.4 µM

C=Cc1ccncc1
inactive: [1] | [2] | [3] | [4] | [5] | [6] | [7] | [8] | [9] | [10] | [11] | [12] | [19] | [14] | [15] | [16] | [17] | [18]

CC(Oc1c(Cl)cccc1Cl)C1=NCCN1 (stereo not given)
inactive: [1] | [2] | [3] | [4] | [5] | [6] | [7] | [8] | [9] | [10] | [11] | [19] | [14] | [15] | [16] | [17] | [18]

CC(=O)O[Si](C)(OC(C)=O)OC(C)=O
inactive: [1] | [2] | [3] | [4] | [5] | [6] | [7] | [8] | [9] | [10] | [11] | [12] | [19] | [14] | [15] | [16] | [17] | [18]

COc1ccnc2c1CCCCC2S(=O)c1nc2ccccc2[nH]1 (stereo not given)
inactive: [1] | [2] | [3] | [4] | [5] | [6] | [7] | [8] | [9] | [10] | [11] | [19] | [13] | [14] | [15] | [16] | [17] | [18]

O=C(Nc1ccc(C(=O)O)c(O)c1)c1ccccc1
inactive: [1] | [2] | [3] | [4] | [5] | [6] | [7] | [8] | [9] | [10] | [12] | [19] | [13] | [14] | [15] | [16] | [17] | [18]
